High-throughput results as filed in PubChem BioAssay.
aSyn UTR act: Activators working through SNCA 5'UTR binding (MLPCN). alpha-synuclein 5'UTR reporter, activators screen. activity score, % (tested at 7.5 µM), hits read low. 300,000 compounds, 7.1% hits; in the data active = activity score below about -60%
Active calls of the source: *. These entries were drawn from the full list.

SMILES	aSyn UTR act
C=CCn1c(=O)/c(=C2/Sc3cc(OC)ccc3N2C)s/c1=C1\C(=O)N(CC)C(=S)N1C	-98.0*
Nc1cc(N)nc(SCC(=O)Nc2ccc(Br)cc2Cl)n1	-79.3*
CCc1nnc(NC(=O)CSc2ccc(-c3ccc(C)cc3)nn2)s1	-69.6*
Oc1ccccc1-c1cc(-c2ccc(F)cc2)n[nH]1	-127.6*
O=C(NCCc1ccccc1)C(=O)Nc1nccs1	-83.9*
Clc1ccc(N2CCN(c3cnc4ccccc4n3)CC2)cc1	-137.3*
COc1ccccc1-c1noc(-c2ccccc2)n1	-126.2*
Cc1ccc(/C=N/NC(=O)c2cccs2)cc1[N+](=O)[O-]	-107.3*
Cc1ccc(C(=O)Nc2cnc3ccccc3c2)cc1	103.5
COc1cccc2cc(CC(=O)c3ccccc3)c(=O)oc12	-146.8*
NC(=S)N/N=C/c1ccc2c(c1)OCCO2	-76.0*
CCCCN1CC(O)=C(c2nc3ccccc3[nH]2)C1=N	-106.8*
Cc1cc(-c2onc3ccc(Cl)cc23)ccc1O	-91.3*
CN(c1ccc(OCC(=O)Nc2nc(-c3ccccc3)cs2)cc1)S(=O)(=O)c1ccc(F)cc1	-87.6*
CS(=O)(=O)Nc1ccc(C2=NN(S(C)(=O)=O)C(c3ccc4c(c3)OCO4)C2)cc1 (configuration not stated)	-207.0*
CCc1ccc(NC(=O)CCC(=O)Nc2nnc(C(F)(F)F)s2)cc1	-73.1*
Cc1ccc2c(Cl)c(C(=O)N/N=C/c3cccn3C)sc2c1	-134.9*
BrCCOCCOc1ccc2ccccc2c1	-129.5*
Cc1cc(C)cc(NC(=O)/C(C#N)=C/c2cn(CC(=O)NCc3ccco3)c3ccccc23)c1	110.5
Cc1ccc(OCCCCn2cnc3ccccc32)c(C)c1	-88.1*
CN(C#N)c1nc(Cl)nc(Nc2cccc(Cl)c2)n1	-66.4*
CCOC(=O)c1ccc2c(c1)[nH]c(=S)n2CC	-64.2*
CCN(CC)S(=O)(=O)c1cccc(-c2nnc(SCc3nc4ccccc4s3)o2)c1	-113.0*
CCOC(=O)c1cc(-c2ccccc2)sc1N	-94.1*
CC(C)CNc1nc(N)c([N+](=O)[O-])c(NCc2ccccc2)n1	77.0
SMILES	aSyn UTR act
CCC(C)n1ncn(-c2ccc(N3CCN(c4ccc(OCC5COC(Cn6cncn6)(c6ccc(Cl)cc6Cl)O5)cc4)CC3)cc2)c1=O (configuration not stated)	100.0
COCc1cc(C)nc2sc(C(=O)NN)c(-n3cccc3)c12	71.4
COc1ccc(C(=O)N2CCn3c2nc2ccccc23)cc1	-108.4*
Clc1ccccc1-c1nnc(-c2cccs2)o1	-215.4*
Fc1cccc2sc(Nc3nnc(-c4ccco4)o3)nc12	-109.1*
COc1cccc(NC(=O)Nc2ccc3nsnc3c2)c1	-182.5*
CSC1=NNC(c2ccc(C(C)(C)C)cc2)=NN1	-106.4*
COc1ccc(N2C(=O)c3ccccc3NC23CCCC3)cc1	-89.8*
Cc1ccc(N=Nc2ccc(O)c(/C=N\NC(=O)c3ccc(N)cc3)c2)cc1C	58.5
O=C(CCCc1ccccc1)Nc1ccc(Br)cc1F	-71.4*
Cc1ccc(N2CN=c3s/c(=C\c4ccccn4)c(=O)n3C2)cc1	-63.1*
Cn1c(-c2ccc(F)cc2)cnc1SCC(=O)Nc1ccccc1N1CCOCC1	-193.4*
COc1cc(NC(=O)c2cc3sccc3n2C)cc(OC)c1	-232.3*
CCc1nc2oc3cc(OC)ccc3c(=O)c2c(=O)n1-c1ccccc1	-124.4*
O=C(Nc1ncc([N+](=O)[O-])s1)c1ccc2c(c1)OCO2	102.6
COc1cccc(OCc2cc(C(=O)N3CCCC3c3ccccn3)no2)c1 (configuration not stated)	-84.3*
S=c1[nH]cnc2sc(-c3ccccc3)cc12	-71.3*
Cc1nc2ccccc2c(=O)n1NCc1cc(Br)cs1	-81.0*
O=C(Nc1ccc(F)cc1F)c1csc(-c2cccs2)n1	-270.1*
CSCC[C@@H](C(=O)Nc1ccc2c(c1)OCCO2)N1Cc2ccccc2C1=O	-84.7*
CCn1nc(C)c(/C=N/NC(=O)c2ccoc2C)c1C	-111.6*
COC(=O)c1ccc(Oc2cc(C)nc(-n3nc(C)cc3C)n2)cc1	65.2
CC(=NC1CCCC1)c1c(C)[nH]n(-c2nc3ccccc3s2)c1=O	94.2
C(=N\C(/N=C/c1ccco1)c1ccco1)/c1ccco1	-67.7*
CC(C)c1ccc(NC(=O)c2ccccc2NC(=O)C2CCCCC2C(=O)O)cc1 (configuration not stated)	-120.9*
SMILES	aSyn UTR act
FC(F)Sc1ccc(N=C2NN=C(c3ccc4c(c3)OCCO4)CS2)cc1	-127.2*
O=C(Cn1cc(SCc2ccc(Cl)cc2)c2ccccc21)N1CCOCC1	-89.8*
CCC(C)Nc1nc(-c2ccc3c(c2)NC(=O)CO3)cs1 (configuration not stated)	-112.4*
CC(C)OC(=O)/C(C#N)=C/c1ccc(-c2ccc(SC(F)F)cc2)o1	-88.4*
CCc1nc(NC(C)(C)C)c2cnn(-c3ccccc3)c2n1	-128.6*
O=C1COc2ccc(C(=O)/C=C/c3ccccc3)cc2N1	-113.5*
O=C(Nc1ccc(Cl)cn1)c1ccccc1[N+](=O)[O-]	-77.3*
COc1ccc(CNC(=S)N/N=C(/C)c2ccccc2)cc1	-107.0*
Cn1nc(-c2ccc(Cl)cc2)c2cc(C(=O)N3CCN(c4ccccc4)CC3)sc21	-64.6*
CCCNC(=O)c1cc(-c2ccc(OC)cc2)on1	-159.5*
C=CCn1cccc(C(=O)Nc2ccc(OC)cc2)c1=O	-96.6*
Nc1nc(Cl)nc2ccc(Br)cc12	-122.8*
COc1ccc(-c2coc3cc(O)ccc3c2=O)cc1	-134.4*
CN(C(=O)c1cccc(N2C(=O)C3C4C=CC(C4)C3C2=O)c1)C1CCCCC1 (configuration not stated)	-102.5*
c1ccc(-c2cc3nccc(-c4ccccn4)n3n2)cc1	-196.2*
CCC(C)NC(=O)c1ccc2c(Cl)c3c(nc2c1)CCC3 (configuration not stated)	-163.9*
COc1ccccc1NC(=O)C1=C(C)NC(=O)NC1c1ccccc1[N+](=O)[O-] (configuration not stated)	-97.6*
COc1ccc(S(=O)(=O)N2c3cc(Cl)ccc3Oc3nc4ccccc4nc32)cc1	99.6
O=C1C2C3C=CC(C4CC34)C2C(=O)N1/N=C/c1c[nH]c2ccccc12 (configuration not stated)	-140.7*
C=CCNc1nc(C(=O)OCC(=O)c2ccc(OC)cc2OC)cs1	-81.6*
CCCCNS(=O)(=O)c1ccc(NC(=O)c2cccs2)cc1	-65.9*
Nc1c(C(=O)Nc2ccccc2)sc2nc(-c3ccco3)ccc12	-176.1*
O=C(N/N=C/c1cc2c(cc1Br)OCO2)c1cc2ccccc2o1	-65.5*
Cc1ccsc1/C=N/Nc1ncnc2nc[nH]c12	-90.3*
O=C(Nc1nc2c(s1)CCc1ccccc1-2)c1ccco1	-140.3*
SMILES	aSyn UTR act
CCN(/C=N/c1sc2c(c1C#N)CCCCC2)CC	-141.6*
c1ccc(Cc2nc(-c3ccccn3)no2)cc1	-98.2*
O=C(NCC1CCCO1)c1cc(-c2ccccc2F)no1 (configuration not stated)	-204.4*
Cc1ccc2c(c1)C(=O)C(=O)N2CCCOc1ccccc1C	-110.1*
COc1ccc(/C=N/Nc2nc(N)cc(Cl)n2)cc1OC	-74.5*
COc1ccc(-c2nnc(SCC(C)C)o2)cc1	-101.9*
COc1ccc(NC(=S)Nc2ccccn2)c(OC)c1	-152.7*
CCCCC(=O)Nc1ccccc1Oc1ccccc1	-122.7*
O=C(OC(c1ccccc1)c1nccc2ccccc12)c1cccc([N+](=O)[O-])c1 (configuration not stated)	-78.7*
C=CCc1cccc(/C=C/c2cc(=O)c3ccccc3[nH]2)c1O	-70.8*
Cc1cccc(Oc2nc(-c3ccccn3)nc3ccccc23)c1	-111.5*
O=C(NCCc1ccc(F)cc1)c1ccc([N+](=O)[O-])cc1	-77.5*
Cc1nc(N2CCN(S(=O)(=O)c3ccccc3)CC2)c2cc(-c3ccccc3)sc2n1	-113.4*
C/C(=N\Nc1cccc(C(=O)O)c1)c1cc2ccccc2o1	-66.4*
